High-throughput results as filed in PubChem BioAssay.
This excerpt belongs to a sample that is enriched for hits.
Pf Dd2 inh: qHTS Primary assay for Inhibitors of Plasmodium falciparum Dd2 growth in vitro | 4.3% of 120,000 active | P. falciparum Dd2 growth, SYBR Green, 72 h | Potency, µM (series often up to 28.9 µM), inactives show at the highest dose activity, negative = inhibition, most hits filed as inhibitors; active means well fitted inhibition curve with a large enough effect;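 further: plate controls were DMSO vehicle for no effect and reference drug for full effect; nearly all actives have a fitted effect of over 65% in size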
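Readout: SYBR Green fluorescence, 485 nm excitation, 535 nm emission, after ~16 h lysis at 37C. Before that, Dd2-infected red cells (2.5% hematocrit) grew 72 h with compound, 29 uM top final concentration.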
Numbers without * were called inactive; i = inactive; [ ] = remark or other dose. Potency means the concentration at half of the fitted maximal effect.

SMILES	Pf Dd2 inh
Cc1noc([C@@H]2CN(C(=O)c3ccnn3C)C[C@H]2COCC2CC2)n1	21.2%
CC(C)CCN1CCC(N(C(=O)NCCc2ccccc2)C2CCOCC2)CC1	-21.1%
COc1ccc(NC(C)=O)cc1NC(=O)C[C@H]1NC(=O)c2ccccc2NC1=O	-5.6%
CC(=O)NC1(C)CCN(c2cccc(C(F)(F)F)c2)CC1	-18.7%[44.1 µM]
Cn1nc2n(c1=O)CCC(NC(=O)c1c(F)cccc1Cl)CC2 (stereo not drawn)	8.9%
COCC(=O)N1CCOC[C@H](Oc2ccc(C(F)(F)F)cc2)C1	-11.8%[44.1 µM]
CCn1cc(S(=O)(=O)c2ccccc2)c(=O)c2cc(F)c(N3CCN(c4ccccc4)CC3)cc21	3.16µM*
O=C(N[C@H]1C[C@@H](CO)N(Cc2cccs2)C1)c1cccnc1	4.5%
O=C(Cc1c[nH]c2ccccc12)NCC12CCCC=C1NC(=O)CC2 (stereo not drawn)	i
CCCNC(=O)N1CCC(n2c(C)cnc2C2CC2)CC1	-23.0%
COc1cccc(C(=O)Nc2cc(-c3ccccc3)no2)c1	-1.0%
COc1cccc(/C=C/c2onc(C)c2S(=O)(=O)N2CCC(C(=O)N3CCC(C)CC3)CC2)c1	-9.5%
O=C1CCN(S(=O)(=O)c2cccc(F)c2)CCCCCCN1	16.7%
COCCNC(=O)CC[C@]12CC[C@](C)(O)C[C@H]1C(C)(C)C[C@@H]2NC(=O)CC(C)(C)C	-10.0%[44.1 µM]
NCc1cccc(-c2cccc(Cl)c2)c1	12.6µM*
O=C(NC[C@H]1OC[C@@H](NC2CCCCC2)[C@@H]1O)N1CCOCC1	26.0%[44.1 µM]
CC(Cn1cccn1)C(=O)N1CCC(CCC(=O)Nc2ccc3c(c2)OCCO3)CC1 (stereo not drawn)	-12.6%
O=c1n(CC2CC2)nc2n1CCN(S(=O)(=O)c1ccccc1C(F)(F)F)C2	-10.8%
Cc1cc(C(=O)N[C@@H]2CN(Cc3ccccc3)C[C@H]2CN(C)C)nn1C	7.5%
O=C(O)COCC(=O)N1CC[C@H]2COC(=O)N2c2cc(F)ccc2C1	-0.1%[44.1 µM]
OCC1CN(C2CCC2)CC12CCN(Cc1ccc[nH]1)CC2 (stereo not drawn)	-9.8%
CC1(c2ccccc2)N(Cc2cccnc2)C(=O)OC12CCN(C(=O)c1ccc(Oc3ccccc3)cc1)CC2 (stereo not drawn)	6.31µM*
O=C(NCCc1ccccc1)c1ccc(CSc2nc3ccncc3n2Cc2ccc(F)cc2)cc1	7.08µM*
CC(C)CN(Cc1ccco1)C(=O)CC1C(=O)NCCN1Cc1ccoc1 (stereo not drawn)	i
CCCN(C)C(=O)c1c(-c2ccc(F)cc2)noc1[C@H](C)O	9.1%[44.1 µM]
SMILES	Pf Dd2 inh
CC(C)NC(=O)Nc1ccc2c(c1)N(C)C(=O)c1ccccc1S2	3.8%
O=C(NC1CCCCC1)C1CN(C(=O)c2ccncc2)CC12CCOCC2 (stereo not drawn)	18.0%
Cc1ccc(-c2noc(CCCC(=O)N3CCC(CCOc4ccccc4F)C3)n2)cc1 (stereo not drawn)	i
Cc1cccc(N2CCN(C(=O)c3ccc4c(c3)c(C)c(C)n4C)CC2C)c1 (stereo not drawn)	i
CCOc1ccc(-c2noc(-c3nc(CC)no3)n2)cc1	i
COc1ccc(NC(=O)N(C)Cc2cccc(C(F)(F)F)c2)cc1	-12.1%[44.1 µM]
C[C@@H]1CN(Cc2nc(C(N)=O)no2)CC[C@@]1(O)C1CCOCC1	-4.9%
O=C1NCCOCCCN(C(=O)c2nccc3ccccc23)[C@H]2CCCC[C@@H]12	i
O=C1Nc2ccccc2O[C@H]2C[C@@H]1N(Cc1ccccn1)C2	10.5%[44.1 µM]
COc1ccccc1N1CCCc2ncc(C(=O)NCCc3c[nH]c4ccccc34)cc21	-19.4%[44.1 µM]
CC(=O)N1CC2(Cc3ccccc31)CN(C(=O)c1ccc(Cl)cc1)C2	-18.6%
O=C(N[C@@H]1CN(Cc2ccc(F)cc2Cl)C[C@H]1CO)C1CCC1	8.91µM*
COc1ccc(-c2noc([C@@H]3Cc4nc[nH]c4CN3C(=O)NC3CCCCC3)n2)cc1	12.6µM*
COc1ccccc1OCCn1c(COc2cc(C)ccc2C)nc2ccccc21	6.31µM*
CCCCn1cc(S(=O)(=O)c2ccc(OC)cc2)c(=O)c2cc(F)c(N3CCCC3)cc21	-11.8%
Cc1ccc(C(=O)NC2CC(C)(C)Cc3nc(N4CCOCC4)ncc32)cn1 (stereo not drawn)	-3.7%
CCn1nccc1C(=O)N1CCCCCCNC(=O)[C@@H]2CCC[C@@H]21	8.0%
c1cncc(C(CNc2ncncn2)N2CCOCC2)c1 (stereo not drawn)	5.3%
Cc1ccc(C(=O)NC2CCN(c3cc(-c4ccc(F)cc4)[nH]n3)C2)cc1C (stereo not drawn)	12.6µM*
Cc1cccc(N2CCN(CC(=O)N3CC[C@@](C)(O)[C@@H](O)C3)CC2)c1	4.7%
Cc1ccc(Cl)cc1N1CCN(CCCNC(=O)c2ccc3nc(N4CCCCC4)sc3c2)CC1	i
Cc1cc(C)c2c(N)c(C(=O)Nc3ccccc3C(F)(F)F)sc2n1	18.6%
C1=C(c2cc(-c3cccc4cn[nH]c34)cn3cncc23)CCOC1	i
Cc1nc(CN2CC3(CCN(C)C3)c3cc(C(=O)NCc4cccs4)ccc32)cs1 (stereo not drawn)	-3.3%[44.1 µM]
COc1ccc(-c2nc(C3CC3)nc3c2CCN(Cc2ccccc2)CC3)cc1	5.01µM*
SMILES	Pf Dd2 inh
CCN(CC)C(=O)N1CCCC(Cc2ncc(C)n2Cc2ccc(F)cc2)C1 (stereo not drawn)	3.55µM*
COc1ccc(-c2cn3c(n2)CO[C@@H](CNS(C)(=O)=O)C3)cc1	i
COCCN1CCC(N2CCN(C(=O)CC3CCCCC3)CC2)C1=O (stereo not drawn)	20.5%
COc1cccc(C2Cn3nnc(-c4nc(-c5ccc(C)cc5)no4)c3CO2)c1 (stereo not drawn)	i
Cc1cc(Oc2c(C(F)(F)F)oc3c(CN4CCC(C)CC4)c(O)ccc3c2=O)cc(C)c1Cl	0.447µM*
O=C(NCCc1c[nH]c2ccccc12)[C@@H]1C[C@H]2C(=O)NCCCCCCN(C(=O)c3ccco3)[C@H]2C1	1.12µM*
CC(C)(O)CCc1cccc(C(=O)NCc2ccccc2Cn2cccn2)c1	-7.9%
Cc1cc(Nc2cccc(C(F)(F)F)c2)nc2ccc(NC(=O)c3cncc(Br)c3)cc12	0.178µM*
COCC(=O)NC[C@H]1C[C@@H]2CCN1C[C@@H]2c1cc(-c2ccccc2OC)nc(C)n1	i
COC[C@H]1NC(=O)CC[C@H]1C(=O)N1CCc2ccccc21	2.8%
CCn1c(=O)c2ccnn2c2ccc(C(=O)NCCc3cccnc3)cc21	-9.5%
COc1cccc(NC(=O)N2CCCC(Cn3cnc4cccnc43)C2)c1 (stereo not drawn)	i
O=C(c1ccccc1)N1CCCCC12Cc1ccccc1NC2=O (stereo not drawn)	i
COCCOc1ccc2c(n1)CCN(C(=O)Nc1ccccc1C)C2	-10.7%
CCOc1ccc(NC(=O)N2CCc3cc(OC)c(OC)cc3C2CNC(C)=O)cc1 (stereo not drawn)	i
Cc1ncc(CO)c2c1Oc1nc(-c3ccccc3)nc(SCC(=O)Nc3cccc(C(F)(F)F)c3)c1C2	i
Cn1c(=O)c2c(ncn2CC(=O)N2CCCC(Cc3nncn3-c3ccccc3)C2)n(C)c1=O (stereo not drawn)	-15.2%
FC(F)(F)c1cccc(C2=NOC3(CCN(Cc4ccsc4)CC3)C2)c1	-11.6%
Cc1ccccc1OCc1ccc(-c2nc(C#N)c(NCc3cccnc3)o2)o1	-23.8%
COc1ccc(C(=O)N2C[C@@H](CO)[C@H](N(C)C)C2)cc1	29.9%
Cc1ccccc1[C@H]1C[C@@H](O)[C@@H](O)[C@@H]1NC(=O)c1c(-c2ccccc2)noc1C	-14.4%[44.1 µM]
O=C1CCN(C(=O)[C@H](Cc2ccccc2)NC(=O)C2CCC2)CCCOCCN1	8.1%
